The whole screen tested about 4,900 compounds, of which about 2,000 (41%) were called active.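 How the source made its calls: active means thallium signal drop beyond 5 SD of the untreated control mean, on both duplicate plates; inactive means the rest.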 So high a share suggests a set chosen from earlier hits. A selection follows.

This experiment is described as follows: thallium flux in non-induced HEK293 cells, confirmation, counter-screen for KCNK9 inhibitor project, cell-based, second counter screen, non-induced KCNK9-HEK293 (AID 492997).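 On inhibition: plate controls were buffer only IC0 wells for no effect and SID17386958 at its maximal inhibitory level for full effect.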 To be noted: non-induced KCNK9-HEK293, FluxOR thallium flux, at 10 µM; stronger effect = higher value. (In general: A counterscreen serves to expose hits that act by an unwanted route or on another target.)
A word on the inhibition: it is the share of the control response that was lost under treatment. With `Cc1ccc(SCC(=O)c2cc(C)c(OC(=S)N(C)C)c(C)c2)cc1`, the inhibition is 34% (active).

With `CCCCNC(=S)N/N=C1\CCCCc2ccccc21`, the inhibition entry is “inactive”.

Turning to `Cc1cc(OC(C)C(=O)Nc2ccc(S(=O)(=O)Nc3onc(C)c3C)cc2)cc(C)c1Cl` (stereo not drawn), the inhibition entry was “inactive”. In the case of `CN(CCC(=O)Nc1cc(S(=O)(=O)N(C)C)ccc1Cl)CC(=O)Nc1ccc(F)cc1`, the inhibition is 42% (active). On to `Cc1ccc(C2=Nc3c(ccc4ccccc34)C(c3ccncc3)=NN2)cc1`, for which the inhibition result was “inactive”. For the compound `COc1cccc(CN(C)C(=O)CC23CC4CC(CC(C4)C2)C3)c1OC`, the inhibition result is “inactive”. For the compound `CCCCN(Cc1ccccc1)C(=O)C1CCN(Cc2sccc2C)CC1`, the inhibition entry was “inactive”. Regarding `CCOc1ccc(OCc2ccc(C(=O)Nc3cccc(C)n3)o2)cc1`, the inhibition entry was “inactive”. `Oc1ccc(/C=N/Nc2nc(-c3ccccc3F)nc3ccccc23)c(O)c1`: the inhibition is 32% (active).

With `O=C(NC1Cc2ccccc2C1)c1cc(COc2cccc(C(F)(F)F)c2)on1`, the inhibition is 28% (active). As to `Clc1ccc(COn2c(-c3ccc(Cl)cc3Cl)nc3ncccc32)cc1`, the inhibition is 45% (active).

For the compound `CCOC(=O)c1c(NC(=O)CSc2cn(CC)c3ccccc23)sc2c1CCC2`, the inhibition entry was “inactive”.

In the case of `CCCCCCCCn1c2c(c(=N)c3c1CCC3)CCCC2`, the inhibition is 27% (active). Next, `O=C(NCc1ccco1)c1ccc(NS(=O)(=O)c2cccc([N+](=O)[O-])c2)cc1`: “inactive”; `COc1cccc2sc(NNC(=O)c3nc4ccccc4s3)nc12`: “inactive”. Turning to `O=C(OCC(=O)N(CCc1ccccc1)Cc1ccccc1)c1ccccc1[N+](=O)[O-]`, the inhibition result was “inactive”. Consider `CCc1nnc(NS(=O)(=O)c2ccc(NC(=S)NC(=O)/C=C/c3cccs3)cc2)s1`, for which the inhibition result was “inactive”. Next, `COc1ccccc1C(c1nnnn1C(C)(C)C)N1CCN(Cc2ccccc2)CC1` (stereo not drawn): 37.5% (active); `Cc1ncoc1C(=O)N1CCCC(C(=O)c2ccc3c4c(cccc24)CC3)C1` (stereo not drawn): “inactive”.

Take `Cc1ccc(C(=O)c2c(NC(=O)c3ccncc3)sc3c2CCCC3)cc1`: the inhibition entry is “inactive”.

For `O=C(/C=C/NNC(=O)c1cccc(Br)c1)c1ccccc1`, the inhibition is 50% (active). Next, `Cc1cc(C)cc(NC(=O)CSCc2cnn(-c3ccccc3)c2-n2cccc2)c1`: “inactive”. Next, `Fc1cccc(Cl)c1CSc1ccc(-c2ccco2)nn1`: 32% (active); `O=C(NNc1ccccc1Cl)C(O)(c1cccc(C(F)(F)F)c1)c1cccc(C(F)(F)F)c1`: “inactive”. The value for `CC1=NN(c2cccc(Cl)c2)C(=O)C12CC(C)=C(C)CS2` (stereo not drawn) was 40.5% (active). As for `O=C(CC(NC(=O)c1ccccc1)c1ccccc1)Nc1ccc(F)c(F)c1` (stereo not drawn), the inhibition is 37% (active). Turning to `O=[N+]([O-])/C=C/c1ccc2c(ccn2Cc2ccccc2)c1`, the inhibition is 44.5% (active). As to `COc1ccc(-c2noc(CSc3ccc(C)cc3)n2)cc1`, the inhibition result is “inactive”. On to `COc1cccc(NC(=S)N(CCc2c(C)[nH]c3ccccc23)Cc2ccco2)c1`, for which the inhibition was 30% (active). As for `O=[N+]([O-])c1ccc(N2CCN(CC(O)COc3ccccc3)CC2)cc1` (stereo not drawn), the inhibition result is “inactive”. Take `Cc1ccc(C2=NN(C)c3nc4ccccc4n3C2)cc1`: the inhibition entry was “inactive”. For `Cc1csc(Nc2ccc(Cl)cc2)[n+]1-c1ccc(Cl)cc1`, the inhibition entry is “inactive”. Turning to `CCCN1C(=O)C(Cc2nc3ccccc3c(=O)n2-c2ccccc2)c2cc(C)ccc21` (stereo not drawn), the inhibition is 37.5% (active).

For the compound `Cc1ccc(CN2CCN(/N=C/c3ccco3)CC2)c(C)c1`, the inhibition result is “inactive”. On to `CCOc1ccc(CN(Cc2ccco2)C(c2cccs2)c2nnnn2C(C)(C)C)cc1` (stereo not drawn), for which the inhibition is 41% (active). Next, `COc1cccc(C(=O)NCCSc2ccc(Br)cc2)c1`: “inactive”; `O=C(NCCCc1ccccc1)c1cc(COc2c(F)cccc2F)on1`: “inactive”; `CC1(C)CC(=O)CC2(C1)NCC(c1ccccc1Cl)c1c2[nH]c2ccccc12` (stereo not drawn): 33% (active). Take `N#Cc1nc(Cc2cccc3ccccc23)oc1NCc1ccc2c(c1)OCO2`: the inhibition is 53.5% (active). The value for `C=CCN(N=Nc1cccc([N+](=O)[O-])c1)c1cccc([N+](=O)[O-])c1` was 39% (active); that for `C/C(=N\NC(=S)Nc1ccc(C)cc1)c1cc2ccccc2o1` was “inactive”.

On to `O=C(CNCCC1=CCCCC1)Nc1ccccc1N1CCCCCC1`, for which the inhibition was 38.5% (active).

Consider `Cc1nn(CC(=O)Nc2nc3ccccc3s2)c(C)c1[N+](=O)[O-]`, for which the inhibition was 33.5% (active). The value for `Cc1ccc2c(c1)N(C(=O)CCC(=O)N1CCc3ccccc3C1)CCO2` was “inactive”; that for `CCOc1ccccc1NC(=O)C12CC3CC(C1)CC(c1ccc(C)cc1)(C3)C2` was “inactive”; that for `CCCCCCCCCCOC(=O)Cn1c(COc2cccc(OC)c2)[n+](C)c2ccccc21` was 28% (active). Next, `CCN(C(=O)COc1ccc(C(=O)c2ccccc2)cc1)c1ccccc1`: 29% (active); `O=C(NCc1ccccc1)C1=C[C@@H](C2CCCCC2)C[C@@H](OCc2ccc(CO)cc2)O1`: “inactive”. Next, `Cc1ccc(OCc2cc(C(=O)N(C)CCc3ccccc3)no2)cc1C`: “inactive”; `CCOC(=O)C1(CCOc2ccccc2)CCN(Cc2cc(OC)c(O)cc2Cl)CC1`: “inactive”; `COc1cc(Cl)ccc1OCc1cc(C(=O)N2CC[C@@H]3CCCC[C@H]3C2)no1`: “inactive”. `O=C(Nc1ccc(Oc2ccccc2)cc1)c1ccco1`: the inhibition is 39.5% (active). As for `COc1ccc(OC)c(C(=O)c2coc3ccc(OC)cc23)c1`, the inhibition is 27% (active). Consider `COc1ccc(NC(=O)CN(C)CC(=O)Nc2cccc(C(F)(F)F)c2)cc1`, for which the inhibition result was “inactive”.

In the case of `O=C1c2ccccc2C2=Nc3ccccc3SC(c3ccccc3F)C12` (stereo not drawn), the inhibition was 45.5% (active). Consider `CCOC(=O)C1=C(C)Nc2sc(C(=O)c3ccc(Br)cc3)c(N)c2C1c1ccc(C(=O)OC)cc1` (stereo not drawn), for which the inhibition is 32.5% (active). `O=C(Oc1ccc(Br)cc1C(=S)N1CCOCC1)c1cccc([N+](=O)[O-])c1`: the inhibition result is “inactive”. Turning to `O=C1CC(NNc2ccccc2)C(=O)N1c1cccc(Cl)c1` (stereo not drawn), the inhibition result is “inactive”.

Take `CC1=C/C(=N\OS(=O)(=O)c2ccccc2)C=CC1=O`: the inhibition result is “inactive”.

On to `CC1(C)CC(N2CCN(C(c3ccccc3)c3ccccc3)CC2)=CC(=[N+]2CCCCC2)C1`, for which the inhibition is 36% (active). The value for `O=C1N=C2SCCN2/C1=C\c1c(Cl)cccc1Cl` was “inactive”. As to `O=C(Nc1ccc(Br)c2cccnc12)c1ccc(Cn2cc([N+](=O)[O-])cn2)o1`, the inhibition is 31% (active). For `COc1ccccc1/C=C/C=N/n1c(-c2ccc(Cl)cc2Cl)n[nH]c1=S`, the inhibition result was “inactive”.

(Values after PubChem BioAssay AID492997 (Johns Hopkins Ion Channel Center, 2010).)
